From the supplement of paper PMC12494721
Counter-ions that a name gives are not always drawn. Values without a mark were called inactive.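 Rule for the calls: for the amine columns active = adjusted P below 0.05 in both replicates with a change the same way and a mean fold change under 0.8 or over 1.25; inactive = the rest.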

These compounds were tested on Ruminococcus gnavus DSM 108212 (assay: fold change of 2-Phenylethylamine concentration vs plate DMSO controls (fold change (ratio)); higher = more amine produced, active = hit call of the paper (significant change in both replicates, either direction)). Details: 20 µM; incubation time: 27 h, anaerobic, 37 °C.
In short: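 Amines were quantified by LC–triple-quadrupole MS in dynamic MRM mode against external calibration curves, with drift correction within each batch. The samples were whole anaerobic mGAM cultures of four gut bacterial strains, grown for 27 h at 37 °C in 80 µL wells and extracted with cold acetonitrile/methanol with 0.1% formic acid, then centrifuged. Values are reported as fold change over DMSO controls on the same plate. The mean of 2 biological replicates is given.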

| Compound | fold change of 2-Phenylethylamine concentration |
| --- | --- |
| C[C@@H]1C[C@@H]([C@H](O)CC2CC(=O)NC(=O)C2)C(=O)[C@@H](C)C1 [Cycloheximide] | 0.95 |
| CCNC1(c2cccs2)CCCCC1=O (stereo unspecified) [Tiletamine hydrochloride] | 1 |
| CCCC1COC(Cn2cncn2)(c2ccc(Cl)cc2Cl)O1 (stereo unspecified) | 1.17 |
| ClC1C(Cl)C(Cl)C(Cl)C(Cl)C1Cl (stereo unspecified) | 0.979 |
| CN1C[C@H](CNC(=O)OCc2ccccc2)C[C@@H]2c3cccc4c3c(cn4C)C[C@H]21 [Metergoline] | 0.967 |
| O=[N+]([O-])O[C@@H]1CO[C@H]2[C@@H]1OC[C@@H]2O [Isosorbide mononitrate] | 0.946 |
| C[N+]1(C)CCCCC1 | 1.05 |
| N#Cc1nn(-c2c(Cl)cc(C(F)(F)F)cc2Cl)c(N)c1[S+]([O-])C(F)(F)F (stereo unspecified) | 1.27 |
| COCC(=O)N(c1c(C)cccc1C)[C@H](C)C(=O)OC | 1.05 |
| Cc1cc(C(F)(C(F)(F)F)C(F)(F)F)ccc1NC(=O)c1cccc(I)c1C(=O)NC(C)(C)CS(C)(=O)=O | 0.908 |
| CC1C=CC=CCCC=CC=CC=CC=CC(OC2OC(C)C(O)C(N)C2O)CC2OC(O)(CC(O)C(O)CCC(O)CC(O)CC(O)CC(=O)OC(C)C(C)C1O)CC(O)C2C(=O)O (stereo unspecified) [Nystatine] | 0.998 |
| CCOC(=O)CC(SP(=S)(OC)OC)C(=O)OCC (stereo unspecified) | 1 |
| Fc1ccc([C@]2(Cn3cncn3)O[C@H]2c2ccccc2Cl)cc1 (racemic) | 1.02 |
| O=C(Nc1ccccc1-c1ccc(Cl)cc1)c1cccnc1Cl | 0.916 |
| CCN(CC)c1nc(C)cc(OP(=S)(OC)OC)n1 | 1.05 |
| O=C(O[C@H]1C[N+]2(CCCOc3ccccc3)CCC1CC2)C(O)(c1cccs1)c1cccs1 [Aclidinium bromide] | 0.963 |
| CCC(C)(c1ccc(O)cc1)c1ccc(O)cc1 [Bisphenol B] | 0.974 |
| CNC(=O)/C=C(\C)OP(=O)(OC)OC | 1.06 |

| Compound | fold change of 2-Phenylethylamine concentration |
| --- | --- |
| CO/C=C(/C(=O)OC)c1ccccc1Oc1cc(Oc2ccccc2C#N)ncn1 | 1.01 |
| C[C@@H]1CN([C@H]2CC[C@](C#N)(c3ccc(F)cc3)CC2)CC[C@]1(C(=O)O)c1ccccc1 [Levocabastine hydrochloride] | 0.949 |
| O=C(O)c1nc(Cl)ccc1Cl | 1.02 |
| CCn1cc(C(=O)O)c(=O)c2cc3c(cc21)OCO3 [Oxolinic acid] | 0.959 |
| CC(C)(C)C(O)(CCc1ccc(Cl)cc1)Cn1cncn1 (stereo unspecified) | 1.15 |
| C[C@]12C=CC(=O)C=C1CC[C@@H]1[C@@H]2CC[C@@]2(C)[C@H]1CC[C@]2(C)O [Methandrostenolone] | 1.02 |
| COP(=S)(OC)Oc1nc(Cl)c(Cl)cc1Cl | 0.866 |
| O=C(O)C(F)(F)C(F)(F)C(F)(F)C(F)(F)C(F)(F)C(F)(F)F [PFHpA (Perfluoroheptanoic acid)] | 0.98 |
| OCC(O)CCl (racemic) | 1.18 |
| CC(=O)O[C@H]1CC[C@@]2(C)C(=CC[C@@H]3[C@@H]2CC[C@]2(C)C(=O)CC[C@@H]32)C1 [Dehydroisoandosterone 3-acetate] | 1.04 |
| CC(C)N(C(=O)COc1nnc(C(F)(F)F)s1)c1ccc(F)cc1 | 0.832 |
| CC(=O)OCC(=O)[C@H]1CC[C@H]2[C@@H]3CC[C@H]4C[C@H](O)CC[C@]4(C)[C@H]3C(=O)C[C@]12C [Alfadolone acetate] | 1.01 |
| C[C@]12CC[C@@H]3c4ccc(OC(=O)N(CCCl)CCCl)cc4CC[C@H]3[C@@H]1CC[C@@H]2O [Estramustine] | 0.928 |
| CCC(=O)Nc1ccc(Cl)c(Cl)c1 | 1.13 |
| O=P1(N(CCCl)CCCl)NCCCO1 (stereo unspecified) [Cyclophosphamide] | 1.03 |
| Cc1cc(C(C#N)c2ccc(Cl)cc2)c(Cl)cc1NC(=O)c1cc(I)cc(I)c1O (stereo unspecified) [Closantel] | 0.13 (active) |
| COP(=S)(OC)SCN1C(=O)c2ccccc2C1=O | 1 |
| C#CCOc1ccc(CCNC(=O)C(OCC#C)c2ccc(Cl)cc2)cc1OC (stereo unspecified) | 0.964 |
